Measured values published in PubChem BioAssay AID1159580 (chemical genetic matrix, 2015).
The campaign covered roughly 5,500 compounds. About 2,000 (36%) were called active. Roughly 18% stayed inconclusive and do not appear here. Rule as the data show it: active = normalized growth mostly below about 0.91 (no sharp cut-off); inconclusive = no clear call, values can overlap the other calls; inactive = mostly above about 0.92. The list shows a part of the results.

Assay: chemical genetic growth profiling, strain panel (AID 1159580);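 also: tested at 20 µM; growth read once vehicle control cultures reached saturation at 30 °C; 1 = growth at the plate median or of vehicle wells; lower values mean less growth of the strain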
Settings: growth OD
[1] = S. cerevisiae deletion strains, locus YAL013W, strain DEP1, stronger effect = lower value
[2] = S. cerevisiae deletion strains, locus YBR229C, strain ROT2, stronger effect = lower value
[3] = S. cerevisiae deletion strains, locus YDL101C, strain DUN1, stronger effect = lower value
[4] = S. cerevisiae deletion strains, locus YDR150W, strain NUM1, stronger effect = lower value
[5] = S. cerevisiae deletion strains, locus YEL061C, strain CIN8, stronger effect = lower value
[6] = S. cerevisiae deletion strains, locus YGR078C, strain PAC10, stronger effect = lower value
[7] = S. cerevisiae deletion strains, locus YHR030C, strain SLT2, stronger effect = lower value
[8] = S. cerevisiae deletion strains, locus YJR043C, strain POL32, stronger effect = lower value
[9] = S. cerevisiae deletion strains, locus YJR075W, strain HOC1, stronger effect = lower value
[10] = S. cerevisiae deletion strains, locus YLR039C, strain RIC1, stronger effect = lower value
[11] = S. cerevisiae deletion strains, locus YLR262C, strain YPT6, stronger effect = lower value
[12] = S. cerevisiae deletion strains, locus YMR263W, strain SAP30, stronger effect = lower value
[13] = S. cerevisiae deletion strains, locus YNL153C, strain GIM3, stronger effect = lower value
[14] = S. cerevisiae deletion strains, locus YNL322C, strain KRE1, stronger effect = lower value
[15] = S. cerevisiae deletion strains, locus YOL006C, strain TOP1, stronger effect = lower value
[16] = S. cerevisiae deletion strains, locus YPL055C, strain LGE1, stronger effect = lower value
[17] = S. cerevisiae deletion strains, locus YPL241C, strain CIN2, stronger effect = lower value
[18] = S. cerevisiae strains, strain wild type, stronger effect = lower value

Measured: normalized growth

CSc1nc(N)nc(N2CCCCC2)n1
inactive: [1] 1 | [2] 1 | [3] 1 | [4] 0.982 | [5] 1 | [6] 1 | [7] 0.951 | S. cerevisiae deletion strains, locus YHR087W, strain rtc3, stronger effect = lower value 1 | [8] 1 | [9] 1 | [10] 1.01 | S. cerevisiae deletion strains, locus YLR058C, strain SHM2 (second series), stronger effect = lower value 1.02 | S. cerevisiae deletion strains, locus YLR085C, strain ARP6, stronger effect = lower value 0.936 | [11] 1.02 | S. cerevisiae deletion strains, locus YML094W, strain GIM5, stronger effect = lower value 0.944 | S. cerevisiae deletion strains, locus YMR219W, strain ESC1, stronger effect = lower value 1.01 | [12] 1.02 | [13] 0.99 | S. cerevisiae deletion strains, locus YNL298W, strain CLA4 (second series), stronger effect = lower value 1.02 | [14] 1 | S. cerevisiae deletion strains, locus YNR030W, strain Alg12, stronger effect = lower value 1.01 | [15] 0.812 | [16] 0.939 | [17] 0.935 | S. cerevisiae deletion strains, locus YPR135W, strain CTF4, stronger effect = lower value 0.946 | [18] 1.01

CNC(=O)[C@H]1O[C@@H](n2cnc3c(NCc4ccc(N)cc4)ncnc32)C(O)[C@H]1O (stereo not given in full)
inactive: [1] 0.978 | S. cerevisiae deletion strains, locus YAL040C, strain CLN3, stronger effect = lower value 0.991 | S. cerevisiae deletion strains, locus YER002W, strain NOP16, stronger effect = lower value 1.02 | [6] 0.986 | S. cerevisiae deletion strains, locus YNL175C, strain NOP13, stronger effect = lower value 1.02 | S. cerevisiae deletion strains, locus YNL197C, strain WHI3, stronger effect = lower value 1.01 | S. cerevisiae deletion strains, locus YNL224C, strain SQS1, stronger effect = lower value 1.02 | S. cerevisiae deletion strains, locus YOR083W, strain WHI5 (second series), stronger effect = lower value 0.995

NCC1OC(OC2C(CO)OC(OC3C(O)C(N)CC(N)C3OC3OC(CO)C(O)CC3N)C2O)C(N)C(O)C1OC1OC(CO)C(O)C(O)C1O (stereo not given)
inactive: [1] 0.997 | S. cerevisiae deletion strains, locus YBR021W, strain FUR4, stronger effect = lower value 1.17 | [2] 0.999 | S. cerevisiae deletion strains, locus YCL029C, strain bik1, stronger effect = lower value 0.977 | S. cerevisiae deletion strains, locus YDL035C, strain GPR1, stronger effect = lower value 0.996 | S. cerevisiae deletion strains, locus YDL074C, strain BRE1, stronger effect = lower value 0.993 | [3] 0.992 | S. cerevisiae deletion strains, locus YDL134C, strain PPH21, stronger effect = lower value 1.01 | S. cerevisiae deletion strains, locus YDL185W, strain tfp1, stronger effect = lower value 0.958 | S. cerevisiae deletion strains, locus YDL192W, strain arf1, stronger effect = lower value 0.984 | S. cerevisiae deletion strains, locus YDR101C, strain arx1, stronger effect = lower value 0.978 | [4] 0.991 | S. cerevisiae deletion strains, locus YDR162C, strain NBP2, stronger effect = lower value 0.992 | S. cerevisiae deletion strains, locus YDR318W, strain mcm21, stronger effect = lower value 0.997 | S. cerevisiae deletion strains, locus YDR388W, stronger effect = lower value 0.998 | S. cerevisiae deletion strains, locus YDR502C, strain sam2, stronger effect = lower value 0.988 | [5] 0.995 | S. cerevisiae deletion strains, locus YER110C, stronger effect = lower value 0.986 | S. cerevisiae deletion strains, locus YER155C, strain BEM2, stronger effect = lower value 0.995 | S. cerevisiae deletion strains, locus YER167W, strain BCK2, stronger effect = lower value 0.997 | S. cerevisiae deletion strains, locus YGL078C, strain dbp3, stronger effect = lower value 0.997 | S. cerevisiae deletion strains, locus YGL086W, strain mad1, stronger effect = lower value 1.01 | S. cerevisiae deletion strains, locus YGL248W, strain PDE1, stronger effect = lower value 0.996 | [6] 0.974 | S. cerevisiae deletion strains, locus YGR135W, strain pre9, stronger effect = lower value 0.993 | S. cerevisiae deletion strains, locus YGR229C, strain SMI1, stronger effect = lower value 0.991 | S. cerevisiae deletion strains, locus YGR252W, strain gcn5, stronger effect = lower value 1.18 | [7] 0.993 | S. cerevisiae deletion strains, locus YHR079C, strain IRE1 (second series), stronger effect = lower value 0.986 | S. cerevisiae deletion strains, locus YHR094C, strain hxt1, stronger effect = lower value 0.975 | S. cerevisiae deletion strains, locus YHR129C, strain ARP1, stronger effect = lower value 0.988 | S. cerevisiae deletion strains, locus YHR200W, strain rpn10, stronger effect = lower value 0.993 | S. cerevisiae deletion strains, locus YIL066C, strain RNR3, stronger effect = lower value 0.987 | S. cerevisiae deletion strains, locus YIL073C, strain SPO22, stronger effect = lower value 0.899 | S. cerevisiae deletion strains, locus YIL125W, strain kgd1, stronger effect = lower value 0.995 | S. cerevisiae deletion strains, locus YIR030C, strain dcg1, stronger effect = lower value 0.988 | S. cerevisiae deletion strains, locus YJL095W, strain BCK1, stronger effect = lower value 0.982 | S. cerevisiae deletion strains, locus YJL134W, strain LCB3, stronger effect = lower value 0.992 | S. cerevisiae deletion strains, locus YJL168C, strain set2, stronger effect = lower value 0.986 | S. cerevisiae deletion strains, locus YJL187C, strain SWE1 (second series), stronger effect = lower value 0.988 | [8] 0.992 | [9] 0.98 | S. cerevisiae deletion strains, locus YKL009W, strain mrt4, stronger effect = lower value 0.976 | S. cerevisiae deletion strains, locus YKL068W, stronger effect = lower value 0.978 | S. cerevisiae deletion strains, locus YKL085W, strain MDH1 (second series), stronger effect = lower value 0.983 | S. cerevisiae deletion strains, locus YKL085W, strain MDH1, stronger effect = lower value 0.983 | S. cerevisiae deletion strains, locus YKL190W, strain CNB1, stronger effect = lower value 0.995 | S. cerevisiae deletion strains, locus YKR001C, strain vps1, stronger effect = lower value 0.991 | [10] 0.944 | S. cerevisiae deletion strains, locus YLR058C, strain SHM2, stronger effect = lower value 0.999 | S. cerevisiae deletion strains, locus YLR102C, strain apc9, stronger effect = lower value 0.997 | [11] 0.916 | S. cerevisiae deletion strains, locus YLR268W, strain sec22, stronger effect = lower value 0.962 | S. cerevisiae deletion strains, locus YLR330W, strain CHS5, stronger effect = lower value 0.985 | S. cerevisiae deletion strains, locus YLR342W, strain FKS1 (second series), stronger effect = lower value 1.07 | S. cerevisiae deletion strains, locus YLR371W, strain rom2, stronger effect = lower value 0.986 | S. cerevisiae deletion strains, locus YLR418C, strain cdc73, stronger effect = lower value 1 | S. cerevisiae deletion strains, locus YML016C, strain PPZ1, stronger effect = lower value 1.01 | S. cerevisiae deletion strains, locus YML032C, strain rad52, stronger effect = lower value 0.981 | S. cerevisiae deletion strains, locus YML124C, strain tub3, stronger effect = lower value 1.01 | S. cerevisiae deletion strains, locus YMR078C, strain ctf18, stronger effect = lower value 0.993 | S. cerevisiae deletion strains, locus YMR223W, strain ubp8, stronger effect = lower value 1.03 | [12] 0.985 | S. cerevisiae deletion strains, locus YMR307W, strain GAS1, stronger effect = lower value 1.11 | S. cerevisiae deletion strains, locus YNL067W, strain RPL9B, stronger effect = lower value 0.976 | S. cerevisiae deletion strains, locus YNL128W, strain TEP1, stronger effect = lower value 0.994 | [13] 0.988 | S. cerevisiae deletion strains, locus YNL233W, strain BNI4, stronger effect = lower value 1 | S. cerevisiae deletion strains, locus YNL250W, strain rad50, stronger effect = lower value 1 | S. cerevisiae deletion strains, locus YNL271C, strain bni1, stronger effect = lower value 0.985 | S. cerevisiae deletion strains, locus YNL298W, strain CLA4, stronger effect = lower value 0.984 | S. cerevisiae deletion strains, locus YNL307C, strain MCK1, stronger effect = lower value 1 | [14] 0.995 | S. cerevisiae deletion strains, locus YNR052C, strain pop2, stronger effect = lower value 0.991 | [15] 0.948 | S. cerevisiae deletion strains, locus YOL012C, strain htz1 1.18 | S. cerevisiae deletion strains, locus YOL147C, strain pex11, stronger effect = lower value 0.998 | S. cerevisiae deletion strains, locus YOR061W, strain CKA2, stronger effect = lower value 0.997 | S. cerevisiae deletion strains, locus YOR069W, strain VPS5, stronger effect = lower value 1 | S. cerevisiae deletion strains, locus YOR136W, strain idh2, stronger effect = lower value 0.986 | S. cerevisiae deletion strains, locus YOR144C, strain elg1, stronger effect = lower value 0.985 | S. cerevisiae deletion strains, locus YOR184W, strain ser1, stronger effect = lower value 0.97 | S. cerevisiae deletion strains, locus YOR316C, strain cot1, stronger effect = lower value 0.965 | [16] 0.966 | [17] 0.997 | S. cerevisiae deletion strains, locus YPR119W, strain clb2, stronger effect = lower value 0.999 | S. cerevisiae deletion strains, locus YPR141C, strain kar3, stronger effect = lower value 0.985 | S. cerevisiae deletion strains, locus YPR163C, strain tif3, stronger effect = lower value 0.983 | S. cerevisiae deletion strains, locus YPR167C, strain met16, stronger effect = lower value 0.981 | S. cerevisiae deletion strains, strain wtn01, stronger effect = lower value 0.954 | [18] 1
